Screening results: PubChem BioAssay, National Center for Advancing Translational Sciences (NCATS)
Shown are actives, neighbours in structure and some others; about 3.9% of the full set was active somewhere.
BRCA1 expr up = qHTS Assay to Identify Small Molecule Activators of BRCA1 Expression; MCF7-BRCA1-FFLuc reporter, luminescence, 48 h; response scale: scaled: vehicle 0%, 10 µM genistein 100%; Potency, µM (series often up to 46.1 µM), for the others: at the highest dose activation, most hits filed as activators; 380,000 compounds, 1.1% hits; AID 624202, 2012; note: nearly all actives have a fitted effect of over 80% in size
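MCF7 cells carrying a BRCA1-firefly luciferase reporter (2000 cells/well, phenol-red free MEM) were attached for 2 h at 37 °C, then given compounds for 48 h. Luminescence was read 15 min after luciferase reagent; activity normalized to genistein (10 microM) and DMSO.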
Tb PFK inh = qHTS Assay to Find Inhibitors of T. brucei phosphofructokinase; T. brucei PFK, ADP-Glo luminescence; Potency, µM (top dose mostly 57.5 µM), without a hit: top-dose activity, negative = inhibition, actives largely listed as inhibitors; 330,000 compounds, 0.17% hits;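 note: 0% = uninhibited 1x PFK enzyme wells and -100% = no-enzyme wells; nearly all actives have a fitted effect of over 60% in size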
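1.25 nM PFK with 0.5 mM F6P and 0.1 mM ATP in 0.1 M TEA pH 8.0, 5 mM MgCl2, incubated 45 min at room temperature; ADP measured by ADP-Glo luminescence; compounds titrated up to 57 uM.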
VDR inh = Inhibitors of the vitamin D receptor (VDR): qHTS; Potency, µM, without a hit: max response, negative = inhibition, usual class: inhibitors; 400,000 compounds, 0.93% hits; Vitamin D3 receptor (Homo sapiens), P11473; VDR-SRC2-3 peptide fluorescence polarization, 2 h; AID 504847, 2011; note: % is set by controls: 0 for no effect and ±100 for the full control effect
Target sequence (P11473 whole entry, looked up): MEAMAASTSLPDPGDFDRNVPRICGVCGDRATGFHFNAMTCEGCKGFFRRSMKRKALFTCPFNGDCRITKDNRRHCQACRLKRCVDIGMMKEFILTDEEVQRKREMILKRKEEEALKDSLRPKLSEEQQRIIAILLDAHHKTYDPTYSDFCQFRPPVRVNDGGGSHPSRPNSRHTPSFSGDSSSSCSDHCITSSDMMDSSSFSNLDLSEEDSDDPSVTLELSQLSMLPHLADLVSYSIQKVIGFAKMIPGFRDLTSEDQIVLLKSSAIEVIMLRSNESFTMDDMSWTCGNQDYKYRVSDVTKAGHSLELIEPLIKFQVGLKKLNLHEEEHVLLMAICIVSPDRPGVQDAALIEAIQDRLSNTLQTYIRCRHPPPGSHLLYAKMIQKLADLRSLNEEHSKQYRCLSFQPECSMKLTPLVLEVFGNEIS
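Fluorescence polarization assay measuring small-molecule disruption of VDR binding to the coregulator peptide SRC2-3. Compounds were pin-transferred (23 nl) into the reagent mix and incubated 2 h at room temperature before reading.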
PLK1 PBD block = qHTS for Inhibitors of PLK1-PDB (polo-like kinase 1 - polo-box domain): Primary Screen; Plk1 PBD binding of FITC phosphopeptide, fluorescence polarization; Potency, µM, for inactives: max response, negative = inhibition, usual class: inhibitors; 360,000 compounds, 2.8% hits; AID 720504, 2013; note: series mostly up to about 57 µM; % is set by controls: 0 for no effect and ±100 for the full control effect; nearly all actives have a fitted effect of over 65% in size
Numbers without * were called inactive; ? = inconclusive; . = no result given. Calls come from the whole dose curve; as a rule, active = well fitted curve in the direction sought with a large enough effect; inconclusive = small, poorly fitted or top-dose-only effect, or another doubt; inactive = no such curve, though single readings can be large; an effect the other way counts as inactive or inconclusive. Potency is the fitted concentration of half-maximal effect.

SMILES	BRCA1 expr up	Tb PFK inh	VDR inh	PLK1 PBD block
CCC(C(=O)NC1CCCCCC1)n1nc(C)c2c(C)n(-c3ccccc3)nc2c1=O (stereo not given)	-16%	1%	-27%	30µM*
COc1cc(O)c2c(c1)C(=O)c1cc(C)cc(O)c1C2=O	.	.	22µM*	.
COCCCNC(=S)NC(=O)c1ccc(C)cc1	6.3µM*	-8%	4%	-6%
CCC(C(=O)NCCC1=CCCCC1)n1nc(C)c2c(C)n(-c3ccccc3)nc2c1=O (stereo not given)	-25%	2%	?	27µM*
Cc1ccccc1CC(=O)Nc1ccc2c(c1)c(=O)n(C)n2-c1ccccc1F	4%	.	.	4%
COc1ccccc1NC(=S)Nc1cccc2cnccc12	-25%	-1%	?	30µM*
CC1CCN(c2ccc(S(=O)(=O)N3CCC(C)CC3)cc2N)CC1	3%	-2%	8%	-7%
Cn1cc(Cl)c(/C(N)=N/OC(=O)c2ccccc2C(F)(F)F)n1	11µM*	-2%	-14%	-11%
Cc1cccc(N/N=C2/COC(C)(C)CC2=O)c1	7.9µM*	-4%	2%	0%
Cc1cccc(C)c1NS(=O)(=O)c1ccc(NS(=O)(=O)c2ccc3c(c2)OCCO3)cc1	-19%	.	-17%	.
CCCCOc1ccc(C(=O)CCN2CCOCC2)cc1	-113%	-4%	32µM*	24µM*
Clc1ccc(-c2nnc(-c3cccnc3)o2)cc1	7.9µM*	5%	-20%	-9%
COc1cc2c(cc1OC)C(c1ccc(F)cc1)N(c1ccc(F)cc1)C(=O)C2 (stereo not given)	.	.	12%	.
O=C(Nc1ccc(F)c(Cl)c1)C1CCN(c2ncnc3c2nc2n3CCCCC2)CC1	-47%	-10%	3%	-13%
O=C(Nc1nc2ccccc2s1)c1ccc2sc([C@H]3C[C@H](O)[C@@H](CO)O3)nc2c1	?	.	.	3%
COc1ccc2[nH]c3c(=O)n(CCCCC(=O)NCCC(C)C)c(=S)[nH]c3c2c1	-9%	-2%	-26%	12µM*
CCOCCc1nn2c(=O)cc(COC(=O)c3ccccc3NC(=O)c3ccc(C)cc3)nc2s1	.	.	5%	.
COc1ccc(C(=O)Oc2c(OC)cc(C(=S)N3CCOCC3)cc2OC)cc1	-14%	-2%	-10%	-8%
CC(C)Oc1ccc(C(=O)NCc2ccco2)cc1	87%	15%	-5%	27µM*
CC1=CNC(=O)CC(C)(C)C1	19%	.	.	3%
CC(C)CCn1c(O)c(N=NC(=O)Cn2ccc(C(F)(F)F)n2)c2ccccc21	-32%	0%	79µM*	24µM*
Cc1ccccc1CCNC(=O)C1CCC(=O)N(CCc2cccc(F)c2)C1 (stereo not given)	-6%	5%	1%	30µM*
Nc1ccc(N)c(C(=O)O)c1	-8%	?	?	24µM*
O=C1C=C(c2c(O)ccc3ccccc23)c2ccccc2C1=O	-89%	.	?	7.5µM*
COC(=O)N/N=C(C)/C=C/c1ccccc1	3.5µM*	.	-4%	-22%
SMILES	BRCA1 expr up	Tb PFK inh	VDR inh	PLK1 PBD block
CCC(C)NC(=O)c1cc2cc3ccc(OC)cc3nc2o1 (stereo not given)	11µM*	-11%	9%	-1%
COc1ccc(CN(C)CCCn2cnc3c(SC)ncnc32)cc1OC	1%	.	.	-2%
CCOC(=O)Cn1c(=O)oc2cc(S(=O)(=O)N3CCN(c4cccc(Cl)c4)CC3)ccc21	.	.	22%	.
CC(=O)c1ccc(N2CCN(C(=O)c3nn(C)c4c3CS(=O)(=O)c3ccccc3-4)CC2)cc1	-1%	2%	?	27µM*
Cc1c(N2C(=O)/C(=C/C3CC=CCC3)SC2=S)c(=O)n(-c2ccccc2)n1C (stereo not given)	-21%	-3%	?	?
CSc1ncnc2c1ncn2CCCNc1ccc(C)c(C)c1	-3%	.	.	0%
O=C1C=C(O)c2ccccc2C1=O	.	.	8.9µM*	.
CCc1ccc(Oc2c(C(F)(F)F)oc3c(CN4CCCC(C)C4)c(O)ccc3c2=O)cc1 (stereo not given)	.	.	-15%	.
CCCc1cc(C(N)=O)c(NC(=O)c2ccoc2C)s1	-1%	4%	-5%	30µM*
CCOc1cc(/C=C(\C#N)C(=O)Nc2cccc(C(=O)O)c2)ccc1OCc1ccccc1Cl	1%	-4%	?	21µM*
CN(C)c1ccc(N=Cc2nc(-c3ccccc3)oc2OC(=O)c2cccc(Br)c2)cc1	3.2µM*	-7%	?	-10%
COc1ccc2[nH]cc(CCNc3nc(-c4c(C)noc4C)nc4ccccc34)c2c1	.	.	-5%	.
O=S1(=O)C=C(Sc2nc3cc(Cl)ccc3o2)c2ccccc21	-99%	4%	?	6.7µM*
Cc1ccc(/C(N)=N/OC(=O)Cc2cccs2)cc1	11µM*	0%	3%	-7%
Cc1cc(Cl)ccc1NC(=O)CN1C(=O)C(=O)c2ccccc21	.	.	-25%	.
O=C(Nc1ccc(Br)cc1)c1cnccn1	8.9µM*	2%	1%	-2%
Cc1ccc(/C=N/n2c(COc3ccccc3)n[nH]c2=S)o1	-1%	-4%	6%	?
Cc1ccc2nc(Cl)c(C3CC(c4cccs4)=NN3C(=O)CCCC(=O)O)cc2c1 (stereo not given)	-20%	-13%	4%	-14%
O=C(CSCc1ccco1)N1CCc2ccccc21	2.5µM*	0%	-18%	-16%
COc1ccc(C(C)(C)C)cc1NC(=S)NCCN1CCOCC1	-9%	-3%	6%	24µM*
COc1cc2nc(NC(=O)c3ccc(S(=O)(=O)N4CCCC4)cc3)sc2cc1OC	-18%	.	14%	.
CCC(=O)Nc1ccc(C2C(=O)c3ccccc3C2=O)cc1	67%	-13%	-11%	24µM*
CCCOC(=O)c1c(NC(=O)C(C)Sc2nc(-c3ccccc3)cc(C(F)(F)F)n2)sc(C(=O)N(C)C)c1C (stereo not given)	-46%	.	?	.
NC(=O)NC(CC(=O)NCCc1ccc(S(N)(=O)=O)cc1)c1ccccc1Cl (stereo not given)	-2%	-1%	-4%	7%
CN1OC[C@@H]2CN(Cc3ccccc3)[C@H](c3cccc(-c4ccccc4)c3)C[C@@H]21	-30%	.	.	-9%
SMILES	BRCA1 expr up	Tb PFK inh	VDR inh	PLK1 PBD block
CCn1c(=S)sc2nc(C)sc21	0%	.	?	21µM*
CCCOc1ccccc1C(=O)N(Cc1ccco1)C1CCS(=O)(=O)C1 (stereo not given)	-6%	-1%	-11%	30µM*
COc1ccc(NC(=O)CN(C)C(=O)c2cc(-c3ccco3)nc3ccccc23)cc1	3%	?	-6%	?
Cc1cccc(N/N=C/c2ccc(O)c(O)c2O)c1	-25%	-25%	?	12µM*
CCc1ccc(CN2CC(C(=O)O)CC2=O)cc1 (stereo not given)	8%	-1%	2%	-1%
CCCN(CCC)CCNC(=O)c1sc2nc3n(c(=O)c2c1C)CCCCC3	.	.	0%	.
COc1cccc(Nc2nc(CC(C)=O)ns2)c1	11µM*	2%	9%	-2%
CC(C)C[C@H]1CN([C@@H](CC(C)C)CN2CCC[C@H]2CN2C(=O)C(=O)NC[C@@H]2Cc2ccc(O)cc2)C(=O)C(=O)N1CC1CCCCCC1	-31%	.	.	-13%
COC(=O)/C=C/COc1ccccc1[N+](=O)[O-]	?	-2%	?	3.4µM*
CN1CCN(C(c2cccc(Br)c2)c2sc3nc(-c4ccco4)nn3c2O)CC1 (stereo not given)	.	.	1%	.
COc1ccccc1CC(=O)NC1CCC(C)CC1 (stereo not given)	-14%	-4%	0%	-22%
